Results: PubChem BioAssay AID1159580 (chemical genetic matrix, 2015)
In all, about 5,500 compounds went through this assay and about 2,000 (36%) were called active. Another 18% or so got no clear call; they are omitted. Rule as the data show it: active = normalized growth mostly below about 0.91 (no sharp cut-off); inconclusive = no clear call, values can overlap the other calls; inactive = mostly above about 0.92. The list shows a part of the results.

Assay: chemical genetic growth profiling, strain panel (AID 1159580);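 also: tested at 20 µM; growth read once vehicle control cultures reached saturation at 30 °C; 1 = growth at the plate median or of vehicle wells; lower values mean less growth of the strain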
Conditions: S. cerevisiae deletion strains, growth OD

Measured: normalized growth

CC(=O)c1ccc(O)c(CC=C(C)C)c1
inactive: locus YAL021C, strain ccr4, active compounds read low 1 | locus YAL026C, strain drs2, active compounds read low 0.952 | locus YAL030W, strain snc1, active compounds read low 0.972 | locus YBL061C, strain skt5, active compounds read low 0.956 | locus YBR009C, strain hhf1, active compounds read low 0.933 | locus YBR021W, strain FUR4, active compounds read low 0.954 | locus YBR023C, strain chs3, active compounds read low 0.964 | locus YBR171W, strain sec66, active compounds read low 0.949 | locus YBR229C, strain ROT2, active compounds read low 0.983 | locus YBR231C, strain swc5, active compounds read low 0.929 | locus YBR279W, strain paf1, active compounds read low 0.977 | locus YCL011C, strain gbp2, active compounds read low 0.959 | locus YCL016C, strain dcc1, active compounds read low 0.999 | locus YCL029C, strain bik1, active compounds read low 0.967 | locus YCL061C, strain MRC1, active compounds read low 0.965 | locus YCL069W, strain vba3, active compounds read low 0.971 | locus YCR088W, strain abp1, active compounds read low 0.968 | locus YDL005C, strain med2, active compounds read low 0.952 | locus YDL035C, strain GPR1, active compounds read low 0.956 | locus YDL040C, strain nat1, active compounds read low 0.97 | locus YDL074C, strain BRE1, active compounds read low 0.867 | locus YDL101C, strain DUN1, active compounds read low 0.963 | locus YDL134C, strain PPH21, active compounds read low 0.984 | locus YDL185W, strain tfp1, active compounds read low 0.922 | locus YDL192W, strain arf1, active compounds read low 0.942 | locus YDR001C, strain nth1, active compounds read low 0.966 | locus YDR069C, strain doa4, active compounds read low 0.951 | locus YDR101C, strain arx1, active compounds read low 0.968 | locus YDR137W, strain rgp1, active compounds read low 0.983 | locus YDR159W, strain sac3, active compounds read low 0.896 | locus YDR162C, strain NBP2, active compounds read low 0.963 | locus YDR195W, strain ref2 0.975 | locus YDR297W, strain sur2, active compounds read low 0.933 | locus YDR318W, strain mcm21, active compounds read low 0.958 | locus YDR334W, strain swr1, active compounds read low 0.966 | locus YDR335W, strain msn5, active compounds read low 0.994 | locus YDR388W, active compounds read low 0.967 | locus YDR392W, strain spt3, active compounds read low 0.929 | locus YDR502C, strain sam2, active compounds read low 0.938 | locus YEL003W, strain gim4, active compounds read low 0.928 | locus YEL037C, strain rad23, active compounds read low 0.964 | locus YEL061C, strain CIN8 (second series), active compounds read low 0.965 | locus YEL061C, strain CIN8, active compounds read low 0.982 | locus YER015W, strain faa2, active compounds read low 0.971 | locus YER016W, strain bim1, active compounds read low 0.975 | locus YER110C, active compounds read low 0.965 | locus YER111C, strain swi4, active compounds read low 0.974 | locus YER155C, strain BEM2 (second series), active compounds read low 0.958 | locus YER155C, strain BEM2, active compounds read low 0.986 | locus YER167W, strain BCK2, active compounds read low 0.904 | locus YFR010W, strain ubp6, active compounds read low 0.952 | locus YGL078C, strain dbp3, active compounds read low 0.961 | locus YGL086W, strain mad1, active compounds read low 0.972 | locus YGL167C, strain pmr1, active compounds read low 0.962 | locus YGL173C, strain kem1, active compounds read low 0.949 | locus YGL227W, strain vid30, active compounds read low 0.961 | locus YGL240W, strain doc1, active compounds read low 0.894 | locus YGL248W, strain PDE1, active compounds read low 0.961 | locus YGR078C, strain PAC10, active compounds read low 0.936 | locus YGR135W, strain pre9, active compounds read low 0.934 | locus YGR229C, strain SMI1, active compounds read low 0.84 | locus YHR013C, strain ard1, active compounds read low 0.991 | locus YHR027C, strain rpn1, active compounds read low 0.971 | locus YHR030C, strain SLT2, active compounds read low 0.976 | locus YHR079C, strain IRE1 (second series), active compounds read low 0.959 | locus YHR094C, strain hxt1, active compounds read low 0.967 | locus YHR129C, strain ARP1, active compounds read low 0.967 | locus YHR142W, strain chs7, active compounds read low 0.926 | locus YHR200W, strain rpn10, active compounds read low 0.971 | locus YIL066C, strain RNR3, active compounds read low 0.945 | locus YIL073C, strain SPO22, active compounds read low 0.955 | locus YIR030C, strain dcg1, active compounds read low 0.965 | locus YJL092W, strain hpr5, active compounds read low 0.97 | locus YJL095W, strain BCK1 (second series), active compounds read low 0.964 | locus YJL095W, strain BCK1, active compounds read low 0.956 | locus YJL115W, strain asf1, active compounds read low 0.975 | locus YJL129C, strain trk1, active compounds read low 0.946 | locus YJL134W, strain LCB3, active compounds read low 0.974 | locus YJL154C, strain vps35, active compounds read low 0.966 | locus YJL164C, strain tpk1, active compounds read low 0.973 | locus YJL166W, strain qcr8, active compounds read low 0.936 | locus YJL168C, strain set2, active compounds read low 0.99 | locus YJL187C, strain SWE1 (second series), active compounds read low 0.953 | locus YJL187C, strain SWE1, active compounds read low 0.961 | locus YJR043C, strain POL32, active compounds read low 0.876 | locus YJR075W, strain HOC1, active compounds read low 0.947 | locus YKL009W, strain mrt4, active compounds read low 0.939 | locus YKL068W, active compounds read low 0.957 | locus YKL085W, strain MDH1 (second series), active compounds read low 0.951 | locus YKL085W, strain MDH1, active compounds read low 0.951 | locus YKL160W, strain elf1, active compounds read low 0.982 | locus YKR026C, strain gcn3, active compounds read low 0.962 | locus YKR091W, strain srl3, active compounds read low 0.969 | locus YLL001W, strain dnm1, active compounds read low 0.945 | locus YLL026W, active compounds read low 0.973 | locus YLL041C, strain sdh2, active compounds read low 0.965 | locus YLR027C, strain aat2, active compounds read low 0.951 | locus YLR039C, strain RIC1, active compounds read low 0.688 | locus YLR058C, strain SHM2, active compounds read low 0.977 | locus YLR102C, strain apc9, active compounds read low 0.969 | locus YLR258W, strain gsy2, active compounds read low 0.963 | locus YLR262C, strain YPT6 (second series), active compounds read low 0.968 | locus YLR262C, strain YPT6, active compounds read low 0.801 | locus YLR268W, strain sec22, active compounds read low 0.959 | locus YLR320W, strain mms22, active compounds read low 0.933 | locus YLR330W, strain CHS5, active compounds read low 0.974 | locus YLR342W, strain FKS1 (second series), active compounds read low 0.95 | locus YLR342W, strain FKS1, active compounds read low 0.963 | locus YLR357W, strain rsc2, active compounds read low 0.967 | locus YLR370C, strain arc18, active compounds read low 0.965 | locus YLR371W, strain rom2, active compounds read low 0.978 | locus YLR384C, strain iki3, active compounds read low 0.961 | locus YLR418C, strain cdc73, active compounds read low 0.872 | locus YML016C, strain PPZ1, active compounds read low 0.982 | locus YML032C, strain rad52, active compounds read low 0.967 | locus YML120C, strain ndi1, active compounds read low 0.966 | locus YML124C, strain tub3, active compounds read low 0.96 | locus YMR058W, strain fet3, active compounds read low 0.963 | locus YMR078C, strain ctf18, active compounds read low 0.951 | locus YMR125W, strain sto1, active compounds read low 1 | locus YMR129W, active compounds read low 0.969 | locus YMR205C, strain PFK2, active compounds read low 0.981 | locus YMR223W, strain ubp8, active compounds read low 0.932 | locus YMR231W, strain pep5, active compounds read low 0.972 | locus YMR263W, strain SAP30, active compounds read low 0.949 | locus YMR307W, strain GAS1, active compounds read low 0.923 | locus YNL067W, strain RPL9B, active compounds read low 0.953 | locus YNL071W, strain lat1, active compounds read low 0.957 | locus YNL153C, strain GIM3, active compounds read low 0.969 | locus YNL209W, strain ssb2, active compounds read low 0.997 | locus YNL233W, strain BNI4, active compounds read low 0.929 | locus YNL250W, strain rad50, active compounds read low 0.967 | locus YNL271C, strain bni1, active compounds read low 0.957 | locus YNL298W, strain CLA4, active compounds read low 0.977 | locus YNL307C, strain MCK1, active compounds read low 0.952 | locus YNL322C, strain KRE1 (second series), active compounds read low 0.959 | locus YNR049C, strain mso1, active compounds read low 0.968 | locus YNR052C, strain pop2, active compounds read low 0.983 | locus YOL006C, strain TOP1, active compounds read low 0.587 | locus YOL012C, strain htz1 1.06 | locus YOL147C, strain pex11, active compounds read low 0.977 | locus YOR001W, strain rrp6, active compounds read low 0.922 | locus YOR061W, strain CKA2, active compounds read low 0.989 | locus YOR069W, strain VPS5, active compounds read low 0.981 | locus YOR070C, strain gyp1, active compounds read low 0.979 | locus YOR080W, strain dia2, active compounds read low 0.951 | locus YOR083W, strain WHI5, active compounds read low 0.979 | locus YOR106W, strain vam3, active compounds read low 0.938 | locus YOR136W, strain idh2, active compounds read low 0.972 | locus YOR144C, strain elg1, active compounds read low 0.979 | locus YOR184W, strain ser1, active compounds read low 0.96 | locus YOR265W, strain rbl2, active compounds read low 0.964 | locus YOR290C, strain snf2, active compounds read low 0.976 | locus YOR316C, strain cot1, active compounds read low 0.969 | locus YPL051W, strain arl3, active compounds read low 0.916 | locus YPL078C, strain atp4, active compounds read low 0.959 | locus YPL106C, strain sse1, active compounds read low 0.969 | locus YPL240C, strain hsp82, active compounds read low 0.979 | locus YPR119W, strain clb2, active compounds read low 0.961 | locus YPR141C, strain kar3, active compounds read low 0.964 | locus YPR163C, strain tif3, active compounds read low 0.948 | locus YPR167C, strain met16, active compounds read low 0.969 | strain wtn01, active compounds read low 0.957
active: locus YGL253W, strain hxk2, active compounds read low 0.884 | locus YGR252W, strain gcn5, active compounds read low 0.749 | locus YKR001C, strain vps1, active compounds read low 0.808 | locus YLR221C, strain rsa3, active compounds read low 0.905 | locus YNL248C, strain rpa49, active compounds read low 0.871 | locus YOR270C, strain vph1, active compounds read low 0.737
